The text below walks through data of PubChem BioAssay.

The structures appear in SMILES notation. Results filed as inconclusive are left out. Active and inactive are the calls of the source.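 Rule for the calls, unless noted: active = viability at or below 10% of carrier control in both of two separate runs; inconclusive = viability at or below 10% in only one of the two runs; inactive = the rest.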

Test [1] is described as follows: Her2 expression decrease, cell viability multiplex – SKBR3 breast tumor cells, AlphaScreen, ATP viability, primary screen (AID 461;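 active = Her2 level under about 52% in both replicate screens, with viability over 70% of control, limit read from the data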;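 for Her2 level: lower value means less Her2 protein in the cells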;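 for viability: percent of carrier control wells set as 100% viability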). To be noted: SKBR3 Her2 protein level, 18-24 h, measured here: SKBR3 viability, ATP luminescence, at 10 µM. In general terms: Alpha assays give light when donor and acceptor beads are brought close together.
Test [2] addresses Receptor tyrosine-protein kinase erbB-2 (Homo sapiens) (UniProt P04626). The description is as above. The settings on record: 18-24 h, at 10 µM, stronger effect = lower value.
Test [3] is described as follows: reduced viability of SK-BR-3 breast cancer cells – cell-based, 24 h, human, pilot screen (AID 572).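 Note: compound exposure lasted between 18 and 24 h rather than exactly 24 h; 100% = carrier-treated control wells.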 To be noted: SK-BR-3 viability, CellTiter-Glo luminescence, at 10 µM, stronger effect = lower value.
A short description of test [4]: HUVEC growth inhibition – cell-based, human, primary screen (AID 575;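 active = viability at or below 30% in both replicate assays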;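 note: 100% = median of untreated cell wells with 0.1% DMSO on each plate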). The settings on record: HUVEC proliferation, CellTiter-Glo luminescence, 72 h; at 10 µM; stronger effect = lower value. For orientation: Cellular ATP, detected with luciferase, serves as a proxy for viable cell number.
Test [5] in a line: H69AR cell proliferation blockers – human, duplicate replicates, primary screen (AID 580;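 active = viability at or under a set limit in both replicates, limit being median viability minus 3 SD, cut at about 48% in these data, passing the limit was not always enough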;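 note: 100% = mean luminescence of untreated wells and 0% = no signal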). The settings on record: H69AR lung tumor cells viability, ATP luminescence, 72 h; at 10 µM; stronger effect = lower value.
Test [6] is described as follows: MRP1 drug-resistance reversers in H69AR cells – cell-based, doxorubicin co-treatment, pilot screen (AID 601;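 active = viability loss from added drug above about 55%, and viability with drug at most 40%, in both replicates, limit read from the data, passing the limit was not always enough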). To be noted: CellTiter-Glo, 72 h, at 10 µM; for differential viability (reversal): stronger effect = higher value.
A short description of test [7]: yeast transport mutant growth inhibition pilot in 384-well plates, post-Golgi transport modulator project (AID 636; in the data active = inhibition above about 31%). To be noted: absorbance 615 nm, about 18 h, stronger effect = higher value.
Test [8] is described as follows: growth suppression of yeast trafficking mutant, preliminary HTS, modulators of trafficking downstream of Golgi apparatus project, 1536-format plate, OD 615 nm (AID 637; in the data active = inhibition above about 30%). The settings on record: yeast transport mutant growth, absorbance 615 nm, 18 h; stronger effect = higher value.
Test [9] can be described thus: S. cerevisiae growth inhibition in permissive medium (OD615), pilot counter-assay for S. cerevisiae lifespan shortening project, permissive growth control (AID 705;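 active = growth inhibition above 25% in both replicates, a cutoff set 3 SD above the mean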). To be noted: OD615, 24 h, at 10 µM, stronger effect = higher value.
A short description of test [10]: S. cerevisiae growth inhibition in restrictive medium, OD615, pilot screen, restrictive growth control, yeast lifespan reduction project (AID 706;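 active = growth inhibition above a set limit, 3 SD over mean compound inhibition, in both replicates, cut at about 43% in these data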;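 note: modified DeaD lifespan yeast strain shifted to restrictive glucose medium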). The settings on record: OD615, 48 h, at 10 µM, stronger effect = higher value.
Test [11] in a line: doxorubicin toxicity protection in MRP-1 cells – H69AR cells, CellTiter-Glo, duplicate, MRP-1 activator project, pilot screen (AID 807;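 active = viability increase at or above a cutoff of the median across tested compounds plus 3 SD, cut at about 8.5% in these data, passing the limit was not always enough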;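 note: compound pretreatment 18-22 h then 72 h combined with doxorubicin; 0% = doxorubicin alone and 100% = vehicle without doxorubicin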). To be noted: H69AR viability with doxorubicin, CellTiter-Glo luminescence; at 10 µM; stronger effect = higher value.
Test [12] in a line: viability of HCT116 without oncogenic beta-catenin – human colon tumor cells, pilot screen (AID 823;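 active = cell viability at or below a set limit in both duplicate runs, the limit being the all-compound median minus 4 SD, cut at about 23% in these data, passing the limit was not always enough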;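 note: 0% = wells killed by 20 µM Hyamine and 100% = untreated DMSO cell wells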). The settings on record: HCT116 beta-catenin knockout viability, CellTiter-Glo, 60 h; at 10 µM; stronger effect = lower value.
Test [13] in a line: viability of PTEN-null HCT116 cells – cell-based, HCT116 clonal line, CellTiter-Glo, pilot screen (AID 824;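 active = viability at or below 27.92% in each of two runs, the all-compound median minus 4 SD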;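 note: 0% = 20 µM Hyamine control and 100% = vehicle cell control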). To be noted: HCT116 PTEN-deleted viability, 60 h, at 10 µM, stronger effect = lower value.
Test [14] in a line: RAM pathway blockade in budding yeast – dse1pr::URA3 reporter, 5-FOA selection, pilot screen (AID 869;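 active = inhibition over a set limit, the all-compound mean plus 3 SD, in both replicate runs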;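 note: 0% = DMSO wells with no growth and 100% = 10 µM 1-NA-PP1 with full growth; RAM network block rescues cells from 5-FOA so hits raise OD615 growth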). To be noted: S. cerevisiae dse1pr::URA3 5-FOA growth, OD615, 2 d; at 10 µM; stronger effect = higher value; strain carries analog-sensitive mutant Cbk1 kinase.
Test [15] is described as follows: RAM signaling pathway blockade in yeast – S. cerevisiae, Pdr1DBD-CYC8 efflux-inhibited sensitized strain, primary screen (AID 1298;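 active = RAM network inhibition above 8.4% in each of two replicates, 3 SD over the compound average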;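 note: 0% = DMSO untreated cells without growth and 100% = 10 µM 1-NA-PP1 full growth; higher means more yeast growth rescued from 5-FOA killing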). The settings on record: S. cerevisiae cbk1-as DSE1-URA3 strain, 5-FOA growth OD615, 2 d; at 50 µM; stronger effect = higher value.
Where [16] appears, read: H69AR cells + 2 uM doxorubicin, measured here: viability with 2 uM doxorubicin, stronger effect = lower value.
Setting [17] is: H69AR cells, compound alone cytotoxicity.

The viability is a read-out of living cells in per cent, often relative to untreated cells. A word on the inhibition: it is the drop in the measured response relative to a control, in per cent.

Chain of Receptor tyrosine-protein kinase erbB-2 (Homo sapiens) (P04626 whole entry, looked up): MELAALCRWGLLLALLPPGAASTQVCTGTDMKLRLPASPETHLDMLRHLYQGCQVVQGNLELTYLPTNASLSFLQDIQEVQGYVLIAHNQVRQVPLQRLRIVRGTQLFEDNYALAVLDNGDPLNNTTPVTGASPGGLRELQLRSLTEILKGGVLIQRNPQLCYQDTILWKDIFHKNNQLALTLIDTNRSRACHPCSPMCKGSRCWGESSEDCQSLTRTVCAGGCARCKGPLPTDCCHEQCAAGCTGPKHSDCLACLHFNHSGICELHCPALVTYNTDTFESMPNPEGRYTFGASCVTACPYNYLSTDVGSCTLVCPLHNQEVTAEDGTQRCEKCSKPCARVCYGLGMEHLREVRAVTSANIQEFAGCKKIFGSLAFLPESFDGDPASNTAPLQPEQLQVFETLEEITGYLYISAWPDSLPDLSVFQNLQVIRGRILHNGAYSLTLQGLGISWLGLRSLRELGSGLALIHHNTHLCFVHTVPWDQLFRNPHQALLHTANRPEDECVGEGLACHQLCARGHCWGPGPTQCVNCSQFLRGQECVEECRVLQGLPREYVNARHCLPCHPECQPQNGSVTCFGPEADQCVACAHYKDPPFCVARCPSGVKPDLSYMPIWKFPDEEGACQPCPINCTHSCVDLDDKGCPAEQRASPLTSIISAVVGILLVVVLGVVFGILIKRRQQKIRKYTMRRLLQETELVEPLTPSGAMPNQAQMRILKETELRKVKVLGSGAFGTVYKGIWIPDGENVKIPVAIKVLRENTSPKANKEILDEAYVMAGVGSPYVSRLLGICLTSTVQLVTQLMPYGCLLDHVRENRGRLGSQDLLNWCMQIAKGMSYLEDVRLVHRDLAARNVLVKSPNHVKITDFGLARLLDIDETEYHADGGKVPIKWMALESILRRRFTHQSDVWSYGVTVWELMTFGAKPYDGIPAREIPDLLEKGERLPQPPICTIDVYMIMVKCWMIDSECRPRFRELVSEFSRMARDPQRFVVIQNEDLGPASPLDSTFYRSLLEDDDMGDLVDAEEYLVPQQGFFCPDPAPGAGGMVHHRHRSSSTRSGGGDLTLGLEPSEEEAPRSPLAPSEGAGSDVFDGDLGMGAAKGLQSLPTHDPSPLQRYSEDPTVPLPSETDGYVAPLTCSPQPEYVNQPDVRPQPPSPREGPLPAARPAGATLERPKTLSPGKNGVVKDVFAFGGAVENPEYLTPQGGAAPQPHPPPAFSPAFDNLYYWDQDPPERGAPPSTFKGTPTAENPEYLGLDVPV

Take `C=C(C)Cn1c(N2CC(C)CC(C)C2)nc2c1c(=O)[nH]c(=O)n2C` (stereo not given): the viability in test [1] was 84%; in test [3], 84% (inactive); in test [4] it was 96.2% (inactive); in test [5] it was 83.2% (inactive); in test [6] (setting [16]) it was 95.1%; in test [6] (setting [17]) it was 83.2%. Further, the viability in test [12] is 78.3% (inactive); in test [13], 81.2% (inactive). The Her2 level in test [2] is 86% (inactive). In addition, the differential viability (reversal) in [6] (H69AR cells + 2 uM doxorubicin) is -11.8% (inactive). Besides, the inhibition was -4.93% (inactive) in test [7], 1% (inactive) in test [8] and 1.05% (inactive) in test [14]. For the same compound, the growth inhibition was -5.73% (inactive) in [9] and 0.695% (inactive) in [10]. Further, in test [11], the viability increase was -5.11% (inactive). In addition, the RAM network inhibition in test [15] is 1.9% (inactive).
For `Cc1cc(C)nc(SCc2csc(N)n2)n1`, the viability was 89.5% in [1]; 89.5% (inactive) in test [3]; 89.6% (inactive) in test [4]; 90.1% (inactive) in [5]; 94.1% in [6] (setting [16]); 90.1% in [6] (setting [17]). Besides, the viability in test [12] was 105% (inactive); in test [13] it was 99.6% (inactive). The Her2 level in test [2] is 85% (inactive). The differential viability (reversal) in [6] (H69AR cells + 2 uM doxorubicin) is -4.05% (inactive). Also, the inhibition in test [7] is -0.26% (inactive); in test [8], -2.67% (inactive); in test [14] it was 0.605% (inactive). Also, the growth inhibition in test [9] is 3.96% (inactive); in test [10], 14.9% (inactive). Also, in [11], the viability increase was 1.21% (inactive). In addition, the RAM network inhibition in test [15] is 4.19% (inactive).
Take `CCOC(=O)C1=C(C)NC(=O)NC1c1ccc(Br)s1` (stereo not given): the viability was 119% in [1]; 119% (inactive) in test [3]; 103% (inactive) in test [4]; 108% (inactive) in [5]; 83.5% in test [6] (setting [16]); 108% in test [6] (setting [17]). Moreover, the values for the viability in test [12] and in [13] were 92.8% (inactive) and 89.7% (inactive), respectively. Further, in test [2], the Her2 level was 102% (inactive). Further, the differential viability (reversal) in test [6] (H69AR cells + 2 uM doxorubicin) is 24.9% (inactive). Besides, the inhibition in test [7] was -6.53% (inactive); in [8] it was 4.03% (inactive); in test [14], 0.86% (inactive). For the same compound, the growth inhibition is -10.5% (inactive) in test [9] and -15.3% (inactive) in test [10]. In addition, in [11], the viability increase is -0.63% (inactive). The RAM network inhibition in test [15] is 3.71% (inactive).
On to `COc1cccc(-c2nnc(NC(C)=O)o2)c1`, for which the viability in [1] is 93.5%; in test [3], 93.5% (inactive); in test [4], 103% (inactive); in test [5] it was 98.8% (inactive); in test [6] (setting [16]) it was 91.6%; in test [6] (setting [17]), 98.8%. For the same compound, the viability in test [12] was 101% (inactive); in [13] it was 105% (inactive). The Her2 level in test [2] is 99.5% (inactive). The differential viability (reversal) in test [6] (H69AR cells + 2 uM doxorubicin) was 7.19% (inactive). Also, the results for the inhibition in [7], in test [8] and in [14] were -5.47% (inactive), -4.33% (inactive) and 1.76% (inactive), respectively. The figures for the growth inhibition in test [9] and in test [10] were -0.545% (inactive) and 1.75% (inactive), respectively. Further, the viability increase in test [11] was -1% (inactive). In addition, in [15], the RAM network inhibition was 1.45% (inactive).
On to `COc1nnc(-c2ccc(C)c(S(=O)(=O)NCCO)c2)c2ccccc12`, for which the viability in test [1] was 93.5%; in test [3], 93.5% (inactive); in [4], 110% (inactive); in test [5], 87.9% (inactive); in [6] (setting [16]), 90.3%; in test [6] (setting [17]) it was 87.9%. The viability in test [12] was 106% (inactive); in test [13], 101% (inactive). In addition, the Her2 level in [2] was 108% (inactive). Moreover, the differential viability (reversal) in [6] (H69AR cells + 2 uM doxorubicin) is -2.42% (inactive). Besides, the inhibition in test [7] is -1.04% (inactive); in test [8], -6% (inactive); in test [14], -0.06% (inactive). For the same compound, the growth inhibition in test [9] was -0.385% (inactive); in test [10], 10% (inactive). In addition, the viability increase in test [11] is -1.67% (inactive). In [15], the RAM network inhibition is 2.58% (inactive).
